The assay can be described thus: NCI Yeast Anticancer Drug Screen. Data for the CLN2oe strain (AID 163).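 Also: 0% = growth of vehicle-only control cultures.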 The note with it: S. cerevisiae CLN2oe strain, stronger effect = higher value. On the procedure:
Growth inhibition of yeast strains with defined genetic alterations is measured as a screen for potential anti-cancer activity. Selected strains with alterations in DNA damage repair or cell cycle control were exposed to compounds and growth inhibition was measured relative to vehicle treated controls. The strain used in this assay is CLN2oe

This is part of a sample that, as a whole, favours compounds with a hit. Of some 79,000 tested, about 15% had one in any assay. A number with no mark means an inactive call. The source made the active and inactive calls. Rule as the data show it: active = growth inhibition above about 70%; inactive = the rest.

For the molecule `CCOC(=O)C(NC(=O)c1ccccc1)[CH](c1ccccc1)[Sn]([c]1ccccc1)([c]1ccccc1)[c]1ccccc1` (stereo not given), the growth inhibition was -5% (at 1.2 µM); -11% (at 3.7 µM); -15% (at 11.0 µM); -6% (at 33.0 µM); 95% (active) (at 100.0 µM).
As to `Cc1ccc(C(C)C)c(C(=C2C=CC(=[N+](C)C)C=C2)c2c(C(C)C)ccc(C)c2O)c1O`, the growth inhibition is, setting by setting: (at 1.2 µM) 2%; (at 3.7 µM) 26%; (at 11.0 µM) 97% (active); (at 33.0 µM) 93% (active); (at 100.0 µM) 75% (active).
`NCC(O)CSCc1ccc(Cl)cc1` (stereo not given): the growth inhibition was -2% (at 1.2 µM); 0% (at 3.7 µM); -2% (at 11.0 µM); 0% (at 33.0 µM); 28% (at 100.0 µM).
`CC(C)(C)[Si](C)(C)OCC1OC(n2cnc3c(N)ncnc32)C2OC(=S)OC12` (stereo not given): the growth inhibition reads like this: (at 1.2 µM) -2%; (at 3.7 µM) -3%; (at 11.0 µM) -1%; (at 33.0 µM) -2%; (at 100.0 µM) 9%.
For `CCCCCCCCCC/C=C\CC(=O)O`, the growth inhibition was -3% (at 1.2 µM); -1% (at 3.7 µM); -1% (at 11.0 µM); -5% (at 33.0 µM); 73% (active) (at 100.0 µM).
`Cc1c2ccncc2c(C)c2c1oc1ccccc12`: the growth inhibition is 12% (at 1.2 µM); 30% (at 3.7 µM); 53% (at 11.0 µM); 89% (active) (at 33.0 µM); 97% (active) (at 100.0 µM).
On to `CN(C)/N=N/c1nc[nH]c1C(N)=O`, for which the growth inhibition runs as follows: (at 1.2 µM) 1%; (at 3.7 µM) 2%; (at 11.0 µM) 0%; (at 33.0 µM) 0%; (at 100.0 µM) 99% (active).
Consider `CCC(C)C(=O)OCC(=O)c1ccc(-c2ccccc2)cc1` (stereo not given), for which the growth inhibition is 3% (at 1.2 µM); 3% (at 3.7 µM); 1% (at 11.0 µM); -6% (at 33.0 µM); -7% (at 100.0 µM).

Source of the values: PubChem BioAssay (NCI).
